About 7,900 targets were measured; listed, in parts, are those with a hit and a random draw of the rest. About 0.6% of all pairs of compound and target were hits. Unmarked numbers belong to inactive results.
What was measured:
Assay in all cases: log2 fold change, soluble protein after heating vs DMSO (PISA); higher = thermal stabilisation; K562 cells, 10 uM, 30 min; active = over 0.2 and 3.5 SD of the protein, either way, in both replicates (recomputed)
[1] = compound: CS(=O)(=O)c1ccc(-c2cnc(N)c(C(=O)Nc3ccccc3)n2)cc1
Procedure, shortened: (§1)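 Thermal stability values are relative to control samples and come from duplicates. They are expressed as log2 fold changes. For measurement, K562 cells (2×10^6 cells/mL) received 10 μM compound for 30 min, and aliquots were heated for 3 min over 48°C-58°C, pooled, and extracted at 4°C in PBS with 0.5% NP-40. Soluble protein, the supernatant after 21,000xg for 90 min, was quantified by TMTpro 16plex LC-MS/MS with equalised channel sums.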

crizotinib = compound: C[C@@H](Oc1cc(-c2cnn(C3CCNCC3)c2)cnc1N)c1c(Cl)ccc(F)c1Cl [crizotinib]
Procedure, shortened: as §1

[2] = compound: C[C@@H]1COCCN1C2=NC(=NC(=C2)C3(CC3)S(=O)(=O)C)C4=C5C=CNC5=CC=C4
Procedure, shortened: as §1

[3] = compound: C[C@H](C1=CC=C(C=C1)C(=O)NC2=C3C=CNC3=NC=C2)N
Procedure, shortened: as §1

duvelisib = compound: C[C@H](Nc1ncnc2nc[nH]c12)c1cc2cccc(Cl)c2c(=O)n1-c1ccccc1 [duvelisib]
Procedure, shortened: as §1

gandotinib = compound: Cc1cc(Nc2cc(CN3CCOCC3)c3nc(C)c(Cc4ccc(Cl)cc4F)n3n2)n[nH]1 [gandotinib]
Procedure, shortened: as §1

tozasertib = compound: Cc1cc(Nc2cc(N3CCN(C)CC3)nc(Sc3ccc(NC(=O)C4CC4)cc3)n2)n[nH]1 [tozasertib]
Procedure, shortened: as §1

[4] = compound: Cc1cc(SCc2sc(-c3ccc(C(F)(F)F)cc3)nc2C)ccc1OCC(=O)O
Procedure, shortened: as §1

doramapimod = compound: Cc1ccc(-n2nc(C(C)(C)C)cc2NC(=O)Nc2ccc(OCCN3CCOCC3)c3ccccc23)cc1 [doramapimod]
Procedure, shortened: as §1

ispinesib = compound: Cc1ccc(C(=O)N(CCCN)[C@@H](c2nc3cc(Cl)ccc3c(=O)n2Cc2ccccc2)C(C)C)cc1 [ispinesib]
Procedure, shortened: as §1

bafetinib = compound: Cc1ccc(NC(=O)c2ccc(CN3CC[C@H](N(C)C)C3)c(C(F)(F)F)c2)cc1Nc1nccc(-c2cncnc2)n1 [bafetinib]
Procedure, shortened: as §1

[5] = compound: Cc1cccc(CC(=O)N2CCc3c2ccc(-c2cn(C)c4ncnc(N)c24)c3F)n1
Procedure, shortened: as §1

nilotinib = compound: Cc1cn(-c2cc(NC(=O)c3ccc(C)c(Nc4nccc(-c5cccnc5)n4)c3)cc(C(F)(F)F)c2)cn1 [nilotinib]
Procedure, shortened: as §1

[6] = compound: Cc1nc(Nc2n[nH]c3c2CN(C(=O)N[C@H](CN(C)C)c2ccccc2)C3(C)C)c2sccc2n1
Procedure, shortened: as §1

dasatinib = compound: Cc1nc(Nc2ncc(C(=O)Nc3c(C)cccc3Cl)s2)cc(N2CCN(CCO)CC2)n1 [dasatinib]
Procedure, shortened: as §1

[7] = compound: Cc1ncc(-c2ccnc(Nc3ccc(S(C)(=O)=O)cc3)n2)n1C(C)C
Procedure, shortened: as §1

[8] = compound: Cn1cc(-c2ccc3c(c2)CCN3C(=O)Cc2cccc(C(F)(F)F)c2)c2c(N)ncnc21
Procedure, shortened: as §1

[9] = compound: Cn1cc(-c2ccc3nnc(C(F)(F)c4ccc5ncccc5c4)n3n2)cn1
Procedure, shortened: as §1

tipifarnib = compound: Cn1cncc1[C@@](N)(c1ccc(Cl)cc1)c1ccc2c(c1)c(-c1cccc(Cl)c1)cc(=O)n2C [tipifarnib]
Procedure, shortened: as §1

mubritinib = compound: FC(F)(F)c1ccc(/C=C/c2nc(COc3ccc(CCCCn4ccnn4)cc3)co2)cc1 [mubritinib]
Procedure, shortened: as §1

UniProt Q7Z5K2, sequence (Q7Z5K2 whole entry, looked up): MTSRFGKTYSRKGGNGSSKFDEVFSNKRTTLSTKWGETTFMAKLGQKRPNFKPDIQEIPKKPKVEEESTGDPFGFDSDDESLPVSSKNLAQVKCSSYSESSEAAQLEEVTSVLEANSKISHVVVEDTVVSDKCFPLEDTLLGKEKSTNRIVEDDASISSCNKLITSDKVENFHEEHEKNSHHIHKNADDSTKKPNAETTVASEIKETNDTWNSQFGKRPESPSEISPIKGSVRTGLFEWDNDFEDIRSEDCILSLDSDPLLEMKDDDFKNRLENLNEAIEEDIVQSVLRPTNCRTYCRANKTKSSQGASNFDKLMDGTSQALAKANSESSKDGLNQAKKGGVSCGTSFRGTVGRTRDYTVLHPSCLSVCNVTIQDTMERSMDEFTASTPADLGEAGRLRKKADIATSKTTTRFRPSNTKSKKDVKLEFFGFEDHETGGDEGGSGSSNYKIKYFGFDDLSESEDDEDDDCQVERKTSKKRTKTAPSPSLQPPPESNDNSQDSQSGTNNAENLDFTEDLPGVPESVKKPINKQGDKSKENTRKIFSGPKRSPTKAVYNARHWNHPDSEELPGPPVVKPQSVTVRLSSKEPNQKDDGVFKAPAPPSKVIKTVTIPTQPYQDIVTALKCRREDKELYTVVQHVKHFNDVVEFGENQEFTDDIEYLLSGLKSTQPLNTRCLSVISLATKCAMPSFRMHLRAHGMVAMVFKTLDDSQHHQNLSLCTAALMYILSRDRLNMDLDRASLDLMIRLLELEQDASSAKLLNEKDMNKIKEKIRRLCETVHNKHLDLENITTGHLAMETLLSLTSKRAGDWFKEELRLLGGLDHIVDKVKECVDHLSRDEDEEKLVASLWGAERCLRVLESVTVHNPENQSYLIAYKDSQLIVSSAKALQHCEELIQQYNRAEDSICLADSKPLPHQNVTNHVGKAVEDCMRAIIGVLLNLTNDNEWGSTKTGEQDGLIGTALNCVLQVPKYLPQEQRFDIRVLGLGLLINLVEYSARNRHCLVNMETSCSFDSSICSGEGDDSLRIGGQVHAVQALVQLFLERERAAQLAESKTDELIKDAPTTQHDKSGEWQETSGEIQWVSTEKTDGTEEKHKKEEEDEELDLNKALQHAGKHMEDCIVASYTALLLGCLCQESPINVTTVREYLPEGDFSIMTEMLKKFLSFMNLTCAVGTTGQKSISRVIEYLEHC
UniProt Q8IZ69, sequence (Q8IZ69 whole entry, looked up): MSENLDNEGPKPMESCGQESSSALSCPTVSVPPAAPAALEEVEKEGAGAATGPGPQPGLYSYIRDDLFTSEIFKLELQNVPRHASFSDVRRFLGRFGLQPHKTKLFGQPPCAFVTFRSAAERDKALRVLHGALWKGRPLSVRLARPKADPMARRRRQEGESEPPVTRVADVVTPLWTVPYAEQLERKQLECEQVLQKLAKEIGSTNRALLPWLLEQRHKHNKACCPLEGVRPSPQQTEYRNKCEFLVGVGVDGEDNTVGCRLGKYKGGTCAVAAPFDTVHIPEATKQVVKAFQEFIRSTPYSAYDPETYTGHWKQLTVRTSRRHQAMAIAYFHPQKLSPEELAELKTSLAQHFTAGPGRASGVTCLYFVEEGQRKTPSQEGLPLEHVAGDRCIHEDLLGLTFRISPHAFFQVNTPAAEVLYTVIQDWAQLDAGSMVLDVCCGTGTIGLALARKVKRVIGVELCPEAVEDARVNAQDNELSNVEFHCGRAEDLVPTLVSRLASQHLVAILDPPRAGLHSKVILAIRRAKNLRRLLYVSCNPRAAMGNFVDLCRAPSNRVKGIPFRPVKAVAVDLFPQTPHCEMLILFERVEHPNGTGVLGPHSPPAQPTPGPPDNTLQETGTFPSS
UniProt Q969T4, sequence (Q969T4 whole entry, looked up): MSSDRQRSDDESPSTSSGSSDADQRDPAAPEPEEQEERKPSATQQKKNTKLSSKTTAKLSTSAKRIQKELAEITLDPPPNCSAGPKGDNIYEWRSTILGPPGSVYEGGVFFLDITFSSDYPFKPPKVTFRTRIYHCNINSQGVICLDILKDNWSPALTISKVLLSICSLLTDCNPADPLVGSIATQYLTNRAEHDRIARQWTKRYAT
UniProt A5PLN9, sequence (A5PLN9 whole entry, looked up): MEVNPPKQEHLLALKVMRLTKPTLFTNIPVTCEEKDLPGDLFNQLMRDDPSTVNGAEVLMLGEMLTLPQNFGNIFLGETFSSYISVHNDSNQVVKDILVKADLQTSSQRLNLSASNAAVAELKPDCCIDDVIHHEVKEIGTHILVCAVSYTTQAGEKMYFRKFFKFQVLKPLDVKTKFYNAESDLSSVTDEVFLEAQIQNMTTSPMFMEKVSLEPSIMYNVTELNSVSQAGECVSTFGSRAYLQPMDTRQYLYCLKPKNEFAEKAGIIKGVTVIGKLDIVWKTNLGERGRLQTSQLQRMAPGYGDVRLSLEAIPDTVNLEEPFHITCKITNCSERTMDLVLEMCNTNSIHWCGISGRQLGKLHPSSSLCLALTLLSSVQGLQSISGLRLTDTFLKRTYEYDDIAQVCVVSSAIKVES
UniProt O75674, sequence (O75674 whole entry, looked up): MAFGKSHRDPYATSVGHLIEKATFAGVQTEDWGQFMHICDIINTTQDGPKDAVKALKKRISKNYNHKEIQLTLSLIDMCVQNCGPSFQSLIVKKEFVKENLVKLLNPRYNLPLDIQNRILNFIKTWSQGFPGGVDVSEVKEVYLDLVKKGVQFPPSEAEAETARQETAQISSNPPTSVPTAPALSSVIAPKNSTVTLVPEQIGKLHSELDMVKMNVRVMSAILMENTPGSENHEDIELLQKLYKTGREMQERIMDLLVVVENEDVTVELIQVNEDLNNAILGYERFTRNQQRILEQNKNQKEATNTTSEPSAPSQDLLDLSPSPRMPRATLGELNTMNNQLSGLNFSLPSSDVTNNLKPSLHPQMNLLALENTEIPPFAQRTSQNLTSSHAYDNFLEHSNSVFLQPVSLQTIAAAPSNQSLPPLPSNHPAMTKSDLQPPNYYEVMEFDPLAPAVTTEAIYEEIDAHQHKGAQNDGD
UniProt Q86SZ2, sequence (Q86SZ2 whole entry, looked up): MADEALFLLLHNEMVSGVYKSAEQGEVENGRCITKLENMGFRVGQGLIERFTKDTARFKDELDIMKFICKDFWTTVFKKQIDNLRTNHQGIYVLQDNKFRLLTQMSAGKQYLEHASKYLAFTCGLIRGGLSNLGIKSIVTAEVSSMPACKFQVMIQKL

Target | log2 fold change [1] | log2 fold change (crizotinib) | log2 fold change [2] | log2 fold change [3] | log2 fold change (duvelisib) | log2 fold change (gandotinib) | log2 fold change (tozasertib) | log2 fold change [4] | log2 fold change (doramapimod) | log2 fold change (ispinesib) | log2 fold change (bafetinib) | log2 fold change [5] | log2 fold change (nilotinib) | log2 fold change [6] | log2 fold change (dasatinib) | log2 fold change [7] | log2 fold change [8] | log2 fold change [9] | log2 fold change (tipifarnib) | log2 fold change (mubritinib)
UBE2E3 (UniProt Q969T4) | 0.008 | 0 | 0.219 | 0.008 | 0.025 | -0.052 | 0.061 | 0.034 | 0.03 | -0.005 | -0.029 | -0.029 | -0.126 | 0.023 | -0.113 | 0.025 | -0.028 | -0.004 | -0.131 | 0.056
TRAPPC13 isoform 5 (UniProt A5PLN9) | -0.037 | -0.054 | 0.067 | 0.009 | 0.02 | -0.007 | -0.028 | 0.087 | 0.047 | 0.032 | 0.11 | 0.149 | -0.019 | 0 | -0.346 (active) | -0.056 | 0.002 | -0.112 | -0.011 | 0.057
TRAPPC6B (UniProt Q86SZ2) | -0.008 | 0.024 | 0.111 | -0.069 | 0.044 | -0.045 | 0.014 | -0.014 | 0.025 | 0.014 | -0.005 | -0.024 | -0.008 | -0.027 | -0.042 | 0.021 | 0.024 | 0.04 | -0.028 | 0.045
TOM1L1 (UniProt O75674) | -0.001 | 0.08 | 0.184 | -0.059 | 0.102 | -0.342 (active) | -0.03 | 0.011 | -0.021 | -0.016 | -0.025 | -0.265 (active) | -0.003 | -0.069 | -0.04 | 0.087 | 0.031 | 0.032 | 0.06 | 0.034
TRMT2A (UniProt Q8IZ69) | -0.034 | -0.016 | -0.072 | 0.152 | -0.041 | 0.019 | 0.063 | 0.045 | 0.07 | -0.122 | 0.059 | -0.001 | 0.021 | -0.048 | -0.019 | -0.064 | 0 | 0.009 | 0.03 | -0.005
WAPL isoform 3 (UniProt Q7Z5K2) | 0.052 | -0.23 | 0.18 | -0.142 | 0 | -0.199 | 0.052 | -0.006 | 0.017 | -0.026 | 0 | -0.044 | -0.011 | 0.01 | -0.081 | -0.03 | 0.04 | 0.096 | -0.218 | 0.156

Source: the supplement of paper PMC10849652
